Reference: PubChem BioAssay (NCI)
This is part of a sample that, as a whole, favours compounds with a hit. Of some 83,000 tested, about 20% had one in any assay.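 Activity criterion: percent growth below 10, measured after cells in 96-well plates were exposed to a single compound concentration for 48 hours.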 Calls of active or inactive are those of the source.

Tests used:
Assay in all cases: NCI-60 one-dose screen, 48 h (100 = growth as untreated, 0 = no growth, -100 = all killed)
Details in all cases: 10 µM unless noted
[1] = system: SK-MEL-2 melanoma
[2] = system: EKVX NSCLC
[3] = system: SN12C renal
[4] = system: UO-31 renal
[5] = system: TK-10 renal
[6] = system: ACHN renal
[7] = system: CAKI-1 renal
[8] = system: A498 renal
[9] = system: CCRF-CEM leukemia
[10] = system: MOLT-4 leukemia
[11] = system: SR leukemia
[12] = system: RPMI-8226 leukemia
[13] = system: OVCAR-5 ovarian
[14] = system: OVCAR-4 ovarian
[15] = system: SK-OV-3 ovarian
[16] = system: IGROV1 ovarian
[17] = system: OVCAR-3 ovarian
[18] = system: HS 578T breast
[19] = system: NCI/ADR-RES ovarian

Measured: growth

CC1(C)C2CC1C1(/C=N/NC(N)=S)C(C2)C(C#N)(C#N)C1(C#N)C#N (stereo not drawn)
active: [11] 4.63%
inactive: [1] 90.3% | [2] 93.8% | [3] 87.6% | [4] 51.4% | [5] 116% | [6] 44.8% | [7] 104% | [8] 94.3% | [9] 16% | [10] 11.3% | [12] 30.4% | [13] 126% | [14] 94.3% | [15] 103% | [16] 67.1% | [17] 63.1% | [18] 88.7% | [19] 93.5%

COc1ccc(CN2c3ccccc3Sc3ccccc32)c(F)c1
active: [8] -11.6% | [9] 7.16% | [17] -20.4%
inactive: [1] 30.4% | [2] 51% | [3] 47.1% | [4] 43% | [5] 51.1% | [6] 43.4% | [7] 21.5% | [10] 22.6% | [11] 12.2% | [12] 12.2% | [13] 50.2% | [14] 61.6% | [15] 30.4% | [16] 50.3% | [18] 21.6% | [19] 22%

[O-][n+]1c2ccccc2[n+]([O-])c2c3ccccc3[nH]c21
inactive: [1] 61.9% | [2] 30.8% | [3] 81.3% | [4] 70% | [5] 41% | [6] 87.5% | [7] 48.1% | [9] 82.3% | [10] 98.8% | [11] 95.6% | [12] 57.9% | [13] 21% | [14] 34.4% | [15] 42.8% | [16] 13.8% | [18] 96.3% | [19] 65.4%
active: [8] -38.5% | [17] -20.6%

Cc1nc2nc(SCC(=O)O)[nH]c2c(=O)[nH]1
inactive: [1] 96% | [2] 108% | [3] 100% | [4] 92.2% | [5] 101% | [6] 110% | [7] 99.2% | [8] 81.5% | [9] 97.2% | [10] 103% | [11] 115% | [12] 96.9% | [13] 104% | [14] 131% | [15] 103% | [16] 101% | [17] 115% | [18] 99% | [19] 105%

COc1cccc(Oc2ccccc2NC(=O)CNC(=O)c2cccc3ccccc23)c1
active: [8] -16.3% [5 µM] | [11] 5.26% [5 µM] | [17] -23.7% [5 µM]
inactive: [1] 30% [5 µM] | [2] 35.3% [5 µM] | [3] 31.4% [5 µM] | [4] 39.8% [5 µM] | [5] 58.5% [5 µM] | [6] 33.7% [5 µM] | [7] 23.8% [5 µM] | [9] 15.4% [5 µM] | [10] 12.3% [5 µM] | [12] 21.8% [5 µM] | [13] 41.8% [5 µM] | [14] 42.2% [5 µM] | [15] 42.2% [5 µM] | [16] 27.6% [5 µM] | [18] 24.7% [5 µM] | [19] 15.3% [5 µM]

C=C1C(=O)O[C@H]2[C@H]1CC/C(COC(=O)NCCOCCOCC(=O)Nc1ccc(OC)c(C(N)=O)c1O)=C\CC[C@@]1(C)O[C@@H]21
active: [9] -4.37% | [11] 7.91%
inactive: [1] 72.5% | [2] 84.1% | [3] 66% | [4] 74.9% | [5] 45.5% | [6] 40.8% | [7] 82% | [8] 92.5% | [10] 17% | [12] 16% | [13] 90.9% | [14] 71% | [15] 109% | [16] 24.7% | [17] 45.8% | [18] 90.1% | [19] 94.6%

Nc1ccc(Sc2ccc([N+](=O)[O-])c3nonc23)cc1
inactive: [1] 96.1% | [2] 92.5% | [3] 93.7% | [4] 65.6% | [5] 111% | [6] 23% | [7] 103% | [8] 80.2% | [9] 27.7% | [10] 26.8% | [12] 79.9% | [13] 108% | [14] 97.8% | [15] 96.8% | [16] 97% | [17] 78% | [18] 102% | [19] 98.8%
active: [11] 7.97%
